“And” between values parts separate entries of the source, which are not always exact repeats. Equal values may be shown once. Out of some 5,500 compounds screened, about 2,000 (36%) were called active. Not shown: some 18% with an inconclusive outcome. Cut-off read from the data, not from the text of the source: active = normalized growth mostly below about 0.91 (no sharp cut-off); inconclusive = no clear call, values can overlap the other calls; inactive = mostly above about 0.92. The list shows a part of the results.
Assay: chemical genetic growth profiling, strain panel (AID 1159580);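 note: tested at 20 µM; growth read once vehicle control cultures reached saturation at 30 °C; 1 = growth at the plate median or of vehicle wells; lower values mean less growth of the strain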
Conditions: S. cerevisiae deletion strains, growth OD

Measured: normalized growth

CCCCOc1ccc(CC(=O)NO)cc1
inactive: locus YAL021C, strain ccr4, hits give low values 0.987 | locus YAL026C, strain drs2, hits give low values 0.983 | locus YAL030W, strain snc1, hits give low values 1 | locus YBL061C, strain skt5, hits give low values 0.996 | locus YBR009C, strain hhf1, hits give low values 0.953 | locus YBR021W, strain FUR4, hits give low values 1.02 | locus YBR023C, strain chs3, hits give low values 0.993 | locus YBR171W, strain sec66, hits give low values 0.98 | locus YBR229C, strain ROT2, hits give low values 1 | locus YBR231C, strain swc5, hits give low values 0.988 | locus YBR279W, strain paf1, hits give low values 1 | locus YCL011C, strain gbp2, hits give low values 0.99 | locus YCL016C, strain dcc1, hits give low values 0.967 | locus YCL029C, strain bik1, hits give low values 1 | locus YCL061C, strain MRC1, hits give low values 1.01 | locus YCL069W, strain vba3, hits give low values 0.973 | locus YCR088W, strain abp1, hits give low values 1 | locus YDL005C, strain med2, hits give low values 0.994 | locus YDL035C, strain GPR1, hits give low values 0.977 | locus YDL040C, strain nat1, hits give low values 0.998 | locus YDL074C, strain BRE1, hits give low values 0.964 | locus YDL101C, strain DUN1, hits give low values 0.99 | locus YDL134C, strain PPH21, hits give low values 0.965 | locus YDL185W, strain tfp1, hits give low values 1 | locus YDL192W, strain arf1, hits give low values 1.01 | locus YDR001C, strain nth1, hits give low values 0.991 | locus YDR069C, strain doa4, hits give low values 1 | locus YDR101C, strain arx1, hits give low values 0.988 | locus YDR137W, strain rgp1, hits give low values 0.857 | locus YDR150W, strain NUM1, hits give low values 0.992 | locus YDR159W, strain sac3, hits give low values 0.96 | locus YDR162C, strain NBP2, hits give low values 0.99 | locus YDR195W, strain ref2 0.94 | locus YDR297W, strain sur2, hits give low values 0.992 | locus YDR318W, strain mcm21, hits give low values 1.01 | locus YDR334W, strain swr1, hits give low values 1.02 | locus YDR335W, strain msn5, hits give low values 1.01 | locus YDR388W, hits give low values 1 | locus YDR392W, strain spt3, hits give low values 0.935 | locus YDR502C, strain sam2, hits give low values 0.997 | locus YEL003W, strain gim4, hits give low values 0.97 | locus YEL037C, strain rad23, hits give low values 0.993 | locus YEL061C, strain CIN8 (second series), hits give low values 0.994 | locus YEL061C, strain CIN8, hits give low values 0.996 | locus YER015W, strain faa2, hits give low values 1 | locus YER016W, strain bim1, hits give low values 0.997 | locus YER110C, hits give low values 1.02 | locus YER111C, strain swi4, hits give low values 0.996 | locus YER155C, strain BEM2 (second series), hits give low values 0.939 | locus YER155C, strain BEM2, hits give low values 0.994 | locus YER167W, strain BCK2, hits give low values 0.989 | locus YFR010W, strain ubp6, hits give low values 0.999 | locus YGL078C, strain dbp3, hits give low values 1 | locus YGL086W, strain mad1, hits give low values 1 | locus YGL167C, strain pmr1, hits give low values 1.01 | locus YGL173C, strain kem1, hits give low values 1.02 | locus YGL227W, strain vid30, hits give low values 0.993 | locus YGL240W, strain doc1, hits give low values 0.997 | locus YGL248W, strain PDE1, hits give low values 0.965 | locus YGL253W, strain hxk2, hits give low values 0.975 | locus YGR078C, strain PAC10, hits give low values 0.957 | locus YGR135W, strain pre9, hits give low values 1 | locus YGR229C, strain SMI1, hits give low values 0.916 | locus YGR252W, strain gcn5, hits give low values 0.878 | locus YHR013C, strain ard1, hits give low values 0.978 | locus YHR027C, strain rpn1, hits give low values 1.01 | locus YHR030C, strain SLT2, hits give low values 0.994 and 1.05 | locus YHR079C, strain IRE1 (second series), hits give low values 1.01 | locus YHR079C, strain IRE1, hits give low values 1 | locus YHR094C, strain hxt1, hits give low values 1 | locus YHR129C, strain ARP1, hits give low values 0.994 | locus YHR142W, strain chs7, hits give low values 0.961 | locus YHR200W, strain rpn10, hits give low values 1.01 | locus YIL066C, strain RNR3, hits give low values 0.915 | locus YIL073C, strain SPO22, hits give low values 0.974 | locus YIL125W, strain kgd1, hits give low values 0.997 | locus YIR030C, strain dcg1, hits give low values 1 | locus YJL092W, strain hpr5, hits give low values 0.997 | locus YJL095W, strain BCK1 (second series), hits give low values 1 | locus YJL095W, strain BCK1, hits give low values 0.959 and 1.01 | locus YJL115W, strain asf1, hits give low values 1 | locus YJL129C, strain trk1, hits give low values 0.966 | locus YJL134W, strain LCB3, hits give low values 0.996 | locus YJL154C, strain vps35, hits give low values 0.997 | locus YJL164C, strain tpk1, hits give low values 0.985 | locus YJL166W, strain qcr8, hits give low values 0.922 | locus YJL168C, strain set2, hits give low values 1 | locus YJL187C, strain SWE1 (second series), hits give low values 0.991

Reference: PubChem BioAssay AID1159580 (chemical genetic matrix, 2015)
